# Screening data: PubChem BioAssay, Sanford-Burnham Center for Chemical Genomics
# MPTP block = permeability transition pore inhibition | isolated mouse mitochondria, Ca2+ swelling absorbance, 30 min | AID 602449 | 1.4% of 360,000 active | inhibition, % at 10 µM;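 active means inhibition of 50% or more, scaled per plate between neutral and stimulator controls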;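 further: 0% = DMSO wells given calcium and 100% = 1 mM EGTA wells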
# NadD block = NadD (S. aureus) enzyme inhibition; 0.78% of 360,000 active; AID 602399; inhibition, % at 20 µM; purified NadD enzyme, colorimetric absorbance read-out; in the data active means inhibition above about 26%
# aDG glyco up = alpha-DG glycosylation activation. Pro5-aDG cells, alpha-DG glycosylation AlphaScreen (IIH6); 0% Pro5, 100% B10-LARGE cell signal. activation, % at 10 µM. 0.22% of 360,000 active. AID 624168;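 active means activation of at least 8% versus controls, or a plate z-score of at least 8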;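 further: Pro5 are CHO cells carrying HIG-tagged alpha-DG that lacks glycosylation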
# TAG inh = inhibitors of triacylglycerol accumulation. 0.66% of 230,000 active. inhibition, % at 12.5 µM. AID 651582. H9c2 cells, Nile Red lipid (TAG) fluorescence; cells loaded with 200 µM oleic acid;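 active means pattern-corrected inhibition of lipid staining of at least 50% with the nuclear-stain viability signal not falling by more than 50%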;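 further: 0% = DMSO wells and 100% = triacsin C control wells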
# NadD conf = confirmation of Staphylococcus aureus NadD inhibitors; shares compounds with NadD block; purified S. aureus NadD, colorimetric enzyme assay; inhibition, % at 20 µM; 13% of 2,000 active; AID 624309; in the data active means inhibition mostly above about 42%, no sharp cut-off; inactive means mostly below about 42%
# * hit, by the source's call; · = no result shown. Only some compounds are listed: those with a hit (about 2.7% of all), similar ones and a draw of the others.
SMILES,MPTP block,NadD block,aDG glyco up,TAG inh,others
Cc1ccnc(-n2c(-c3ccccc3)nc3ccccc3c2=O)c1,0,-5,0,·,
COC(=O)[C@]12OC[C@]34C([C@@H](O)[C@@H]1O)[C@]1(C)CC(=O)C(O)=C(C)[C@@H]1C[C@H]3OC(=O)[C@H](O)[C@@H]24 (stereo partly drawn),-1,3,0,65*,
CC1=C(O)C(=O)C=C2C1=CC=C1C2(C)CCC2(C)C3CC(C)(C(=O)O)CCC3(C)CCC12C (stereo not drawn),-1,47*,0,105,
O=[N+]([O-])c1ccc(N2CCOCC2)c2c1no[n+]2[O-],18,-2,0,121*,
NS(=O)(=O)c1ccc(-c2ccc(C=C3C(=O)NC(=O)NC3=O)o2)cc1,0,2,0,-3,
CCCCn1nnnc1C(CC)N1CCC2(CC1)C(=O)NCN2c1ccccc1 (stereo not drawn),-1,-1,0,·,
COc1cc(O)c2c(c1)/C=C/C[C@H](O)[C@H](O)C(=O)CCC[C@H](C)OC2=O,1,-2,0,·,
O=C1NCN(c2ccccc2)C12CCN(C(c1cccc3ccccc13)c1nnnn1-c1ccc3c(c1)OCCO3)CC2 (stereo not drawn),2,31*,0,·,NadD conf=19
COC(=O)C1=C(C(=O)OC)C2OC1c1cc3ccccc3cc12,-2,3,0,70*,
O=c1[nH]c2ccccc2n1C1CCN(Cc2ccc(-c3[nH]c4cc5ncnc5cc4nc3-c3ccccc3)cc2)CC1,-4,27,-1,·,
C=CCNC(=S)N1Cc2cc(Br)ccc2-n2nncc2C1,0,-1,0,·,
Clc1cccc(N2Cc3cc(-c4ccccc4)ccc3-n3nncc3C2)c1,4,33*,0,·,
COC1CCC(OC2CC(C3(C)CCC4(CC(O)C(C)C(C(C)/C=C(\C)C(=O)C(C)CC(C)C(=O)O)O4)O3)OC3(OC(C4OC(O)(CO)C(C)CC4C)CC3C)C2C)OC1C (stereo not drawn),6,-2,0,97*,
O=C(O)c1cccc2c1NC(c1cccc([N+](=O)[O-])c1)C1CC(Sc3ccccc3[N+](=O)[O-])C(Cl)C21 (stereo not drawn),-2,60*,0,-12,
CS(=O)(=O)c1ccc(C2=C(CNC(=O)c3nccs3)[C@H]3CC[C@@H](C2)N3Cc2ccco2)cc1,-1,7,1,-4,
CCN(CC)c1ccc(/C=C2\C(=O)NC(=O)N(Cc3ccco3)C2=O)cc1,37,12,0,·,
Cc1cccc(C)c1-n1nnnc1C(c1ccccc1OC(F)(F)F)N1CCC(n2c(=O)[nH]c3ccccc32)CC1 (stereo not drawn),0,18,0,·,
CCOc1ccc(N2C(=O)/C(=C/c3ccco3)C(=O)NC2=S)cc1,8,87*,0,·,
COc1ccc(/C=C2/C(=O)NC(=O)N(c3ccc(C)c(C)c3)C2=O)cc1CN1C(=O)c2ccccc2C1=O,5,29*,0,·,
CCCCN1C(=O)/C(=C/c2ccc(N(C)C)cc2)C(=O)N(Cc2ccco2)C1=O,-1,34*,0,-20,
O=c1[nH]c(=O)n(CCC2=CCCCC2)c(O)c1/C=N/Nc1cccc2ccccc12,5,31*,0,-6,
Cc1cccc(N2C(=O)NC(=O)/C(=C/c3cc4c(cc3[N+](=O)[O-])OCO4)C2=O)c1,3,2,0,5,
O=c1[nH]c2ccccc2n1C1CCN(C(c2cc3ccccc3o2)c2nnnn2Cc2ccccc2)CC1 (stereo not drawn),0,28,-1,·,
O=C1NC(=O)C(=Cc2ccc(-c3cc(Cl)ccc3[N+](=O)[O-])o2)C(=O)N1,31,38*,0,-26,
O=C1NC(=O)C(=Cc2ccc(SC3CCCCC3)o2)C(=O)N1,27,36*,0,15,
SMILES,MPTP block,NadD block,aDG glyco up,TAG inh,others
O=C1NC(=S)NC(=O)C1=Cc1ccc(Br)s1,5,46*,0,-2,
CCC(C)NC(=O)c1c(N)n(CCCOC)c2nc3ccccc3nc12 (stereo not drawn),1,-7,0,·,
Cn1cccc1/C=C1/C(=O)NC(=S)N(Cc2ccc(F)cc2)C1=O,7,45*,0,35,
COc1ccc(CC2c3cc(OC)c(OC)cc3CCN2C)cc1OC (stereo not drawn),-1,-7,0,·,
COC(=O)C1=C(c2ccc3ccccc3c2)C[C@@H]2CC[C@H]1N2C,0,-1,0,-23,
C=C(C)CC1(CC)C(=O)NC(=S)NC1=O,-2,-4,0,-2,
CN1C(=O)/C(=C\c2ccc(Br)s2)C(=O)NC1=S,5,34*,0,·,
COc1ccc(-n2nnnc2C(c2cccc3ccccc23)N2CCC3(CC2)C(=O)NCN3c2ccccc2)cc1 (stereo not drawn),3,24,0,·,
O=c1[nH]c(=S)n(C2CC2)c(O)c1/C=N/Nc1cccc2ccccc12,3,30*,0,·,
COc1ccc(N=Nc2c(O)[nH]c(=S)[nH]c2=O)cc1,0,-4,0,4,
O=C1NCN(c2ccccc2)C12CCN(C(c1ccccc1)c1nnnn1-c1ccc3c(c1)OCCO3)CC2 (stereo not drawn),0,19,0,·,
O=[N+]([O-])c1ccc(N2CCOCC2)c2cccnc12,1,-7,0,-2,
CCOC(=O)[C@]12Cc3cc(C)ccc3[C@H]1N(C)C(=O)c1cc(OC)ccc12,-2,-5,0,·,
CCC(C)N1C(=O)/C(=C/c2ccc3c(c2)CCN3CCCCl)C(=O)NC1=S (stereo not drawn),11,40*,0,·,
O=C(O)c1ccc2c(c1)C1C(Cl)C(Sc3ccccc3[N+](=O)[O-])CC1C(c1cccc([N+](=O)[O-])c1)N2 (stereo not drawn),0,33*,0,18,
C[C@H](CO)N1C[C@H](C)[C@@H](CN(C)C(=O)Oc2ccccc2)OCc2cnnn2CCCC1=O,-1,-2,0,-5,
COc1cc2c3c(c1OC)Oc1ccc(cc1)C[C@H]1c4c(cc(OC)c(OC)c4Oc4ccc(cc4)C[C@@H]3N(C)CC2)CCN1C,5,7,0,86*,
O=C1NCN(c2ccccc2)C12CCN(C(c1cccc3ccccc13)c1nnnn1Cc1ccccc1)CC2 (stereo not drawn),4,32*,0,·,NadD conf=18
O=C1C=C2c3ccccc3CC(C(=O)O)C2CC1 (stereo not drawn),0,-4,2,·,
Cc1cccc(N2C(=O)NC(=O)/C(=C\c3cc(C)n(-c4sc5c(c4C#N)CCCC5)c3C)C2=O)c1C,9,29*,1,-4,
COc1ccc(N2C(=O)/C(=C/c3ccc(OC)c(OC)c3)C(=O)NC2=S)cc1,-2,6,0,·,
Cc1cccc(N2C(=O)NC(=O)/C(=C\c3ccc4c(c3)CCCN4Cc3ccccc3)C2=O)c1,19,38*,0,-11,
O=P1(c2ccccc2)CC=CC1,0,0,0,·,
